Results reported in PubChem BioAssay (NCI).
About 83,000 compounds went through this panel and 20% of them were active in at least one assay; those are over-represented in the sample as a whole.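 Percent growth is the endpoint: 0 to 100 indicates growth inhibition (40 means 60% inhibition), 0 means no net growth, and negative values indicate cell death.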 Calls of active or inactive are those of the source. Rule for the calls: active = growth percent below 10; inactive = the rest.

Key:
Experiment in all cases: NCI-60 one-dose screen, 48 h (100 = growth as untreated, 0 = no growth, -100 = all killed)
Conditions in all cases: 10 µM unless noted
[1] = system: DU-145 prostate
[2] = system: K-562 leukemia
[3] = system: MALME-3M melanoma
[4] = system: MDA-MB-231 breast
[5] = system: RXF 393 renal
[6] = system: SF-268 CNS
[7] = system: SF-295 CNS
[8] = system: SF-539 CNS
[9] = system: UACC-257 melanoma
[10] = system: M14 melanoma
[11] = system: HCT-15 colon
[12] = system: SNB-75 CNS
[13] = system: SNB-19 CNS
[14] = system: U251 CNS
[15] = system: PC-3 prostate
[16] = system: SK-MEL-5 melanoma
[17] = system: UACC-62 melanoma
[18] = system: LOX IMVI melanoma
[19] = system: SK-MEL-28 melanoma
[20] = system: HT29 colon

Measured: growth

CNC(=O)c1[nH]cc(-c2ccc(OC)cc2)c1-c1cc(OC)c2c(c1OC)OCO2
inactive: [1] 110% | [2] 105% | [3] 95% | [4] 100% | [5] 97.5% | [6] 101% | [7] 97.6% | [8] 103% | [9] 104% | [10] 101% | [11] 97.1% | [12] 66.9% | [13] 93.9% | [14] 98.4% | [15] 92.1% | [16] 100% | [17] 90% | [18] 96.5% | [19] 101%

N#Cc1ccc(O)c(C2=NCC(c3ccccc3)O2)c1 (configuration not stated)
inactive: [1] 53.7% | [2] 23.4% | [3] 56.6% | [4] 46.4% | [5] 73.1% | [6] 47.2% | [7] 36.4% | [8] 61.2% | [9] 35.4% | [10] 41.8% | [11] 20.8% | [12] 74.9% | [13] 46% | [14] 19.6% | [15] 31.6% | [16] 39.1% | [17] 37.8% | [18] 25.9% | [19] 86.4%

CC(C)(C)[Si](C)(C)OC1[C@@H](CNC(=O)NC(=O)NC(N)=O)O[C@@H](n2cnc3c(NC(=O)Nc4ccccc4)ncnc32)[C@H]1O[Si](C)(C)C(C)(C)C (some centres not stated)
inactive: [1] 58.9% | [2] 66.3% | [3] 79% | [4] 83.7% | [5] 71.6% | [6] 66.4% | [7] 73.1% | [8] 95.4% | [9] 94% | [10] 68% | [11] 94.8% | [12] 84.1% | [13] 98.3% | [14] 69.1% | [15] 41.5% | [16] 91.8% | [17] 87.8% | [18] 56% | [19] 63.5%

COC(=O)c1nc(-c2ccccc2)oc1S(=O)(=O)Cc1ccccc1
inactive: [1] 109% | [4] 85.2% | [5] 96.8% | [6] 93.1% | [7] 103% | [8] 100% | [9] 85.1% | [10] 48% | [11] 62.2% | [12] 84.8% | [13] 96.2% | [15] 91.6% | [16] 93.4% | [17] 91.1% | [18] 61.1% | [19] 95.5%
active: [2] 2.87% | [3] -78.7%

OCCn1cc(-c2nc(-c3c[nH]c4ncccc34)cs2)c2cc(F)ccc21
inactive: [1] 83.7% | [2] 21.5% | [3] 84.9% | [4] 64.5% | [5] 51.1% | [6] 77% | [7] 72.1% | [8] 81.5% | [9] 87.8% | [10] 63.8% | [11] 41.6% | [12] 72.5% | [13] 79.5% | [14] 62.9% | [15] 48.7% | [16] 63% | [17] 63.3% | [18] 65.5% | [19] 89.8%

COC(=O)c1cc(N=C2NC(=O)/C(=C/C=C/c3ccccc3)S2)ccc1O
inactive: [1] 16.8% | [2] 14.4% | [3] 65.3% | [4] 54.7% | [6] 61.7% | [7] 20.3% | [8] 12.4% | [9] 70.9% | [10] 11.3% | [11] 25.8% | [20] 10.7% | [12] 12.9% | [13] 30.4% | [15] 30% | [16] 30.1% | [17] 33.6% | [18] 40.1% | [19] 65.4%
active: [5] -12.8%

Nc1nc2ccccc2c2c1S(=O)(=O)c1ccc(Cl)cc1C2=O
inactive: [1] 26.3% | [2] 11.5% | [4] 17.5% | [5] 10.2% | [6] 24.4% | [7] 31.8% | [8] 11.2% | [9] 24.7% | [10] 17.8% | [12] 24.5% | [13] 48.8% | [14] 11.9% | [15] 16.5% | [16] 28.5% | [17] 24.7% | [19] 34.5%
active: [3] -21% | [11] 1.95% | [18] 8.26%

COc1ccc2c(c1)N(CCO)C1=C(C(=O)OC1)C2c1cccc(F)c1 (configuration not stated)
active: [2] 9.63% | [7] -15.6% | [8] -17.3% | [10] -1.78% | [11] 7.3%
inactive: [1] 10.1% | [3] 55.7% | [4] 36% | [5] 31.3% | [6] 35.5% | [9] 67.6% | [12] 35.7% | [13] 27.8% | [14] 16.9% | [15] 25.6% | [16] 12.3% | [18] 27.5% | [19] 47.9%

Cn1ccnc1C(=O)/C=C/c1ccc(CC(=O)Nc2cc(C(F)(F)F)cc(C(F)(F)F)c2)cc1
inactive: [1] 73.4% | [2] 61.6% | [3] 77.9% | [4] 78.1% | [5] 56.2% | [6] 64.9% | [7] 84.3% | [8] 67.1% | [9] 72.8% | [10] 80.5% | [11] 53% | [12] 58.3% | [13] 67.1% | [14] 40.8% | [15] 55.9% | [16] 76.5% | [17] 67.5% | [18] 56.5% | [19] 91.2%

CCOC(=O)c1c(NC(=O)c2cccc(C(F)(F)F)c2)sc2c(CN(C)C)c(O)ccc12
active: [2] 2.41% | [3] -38.5% | [9] -10.5% | [10] -57.8%
inactive: [1] 72.5% | [4] 58.9% | [5] 38.4% | [6] 84.7% | [7] 96.2% | [8] 49.3% | [11] 10.6% | [12] 83% | [13] 88.4% | [14] 16.5% | [15] 60.3% | [16] 93.6% | [17] 102% | [18] 16.5% | [19] 17%

COc1ccc(-c2nc3cc(C(=O)NCc4ccccc4)ccc3n2C2CCCCC2)cc1
inactive: [1] 82.8% | [2] 41.1% | [3] 102% | [4] 77.5% | [5] 90.2% | [6] 79.4% | [7] 51% | [8] 60.2% | [9] 96.7% | [10] 78.1% | [11] 10% | [12] 64.3% | [13] 98.2% | [14] 68.2% | [15] 85.3% | [16] 38.6% | [17] 91% | [18] 53.9% | [19] 92.7%

Nc1nc2ccccc2c2c(=O)c3cccc(Cl)c3sc12
inactive: [1] 94.7% | [2] 91.7% | [3] 101% | [4] 78.9% | [5] 106% | [6] 102% | [7] 97.9% | [8] 88.4% | [9] 104% | [10] 96.9% | [11] 59% | [12] 89.2% | [13] 92.6% | [14] 77.3% | [15] 78.5% | [16] 96.3% | [17] 85.7% | [18] 90.2% | [19] 108%

Cc1cc(C(=O)Nc2ncc(Cc3cccc(C(F)(F)F)c3)s2)c2ccccc2n1
active: [2] 7.79% | [10] 3.81% | [16] 0.694% | [17] 9.95%
inactive: [1] 57.4% | [3] 26.8% | [4] 56.4% | [5] 31.1% | [6] 37.2% | [7] 15.1% | [8] 21.9% | [9] 43.3% | [11] 17.3% | [12] 18.1% | [13] 44.7% | [14] 18.5% | [15] 26.7% | [18] 12.6% | [19] 40.4%

O=S(=O)(Nc1cc(F)cc(Cl)c1)c1ccc(-c2cnc(C3CC3)o2)cc1
active: [8] 5.3% | [12] -22.1%
inactive: [1] 35.6% | [2] 17.1% | [3] 52.1% | [4] 42.7% | [5] 14.8% | [6] 59.5% | [7] 22.4% | [9] 62.9% | [10] 25.2% | [11] 25.4% | [13] 30.4% | [14] 33.6% | [15] 32% | [16] 19.9% | [17] 35.1% | [18] 39.3% | [19] 71.3%

C=C(C)[C@@H]1CC[C@]2(C(=O)O)CC[C@]3(C)[C@H](CC[C@@H]4[C@@]5(C)CCC(NC(=O)c6cccc(OC(C)=O)c6OC(C)=O)C(C)(C)[C@@H]5CC[C@]43C)[C@@H]12 (some centres not stated)
active: [3] -4.37% | [5] -34.3% | [7] -29.6% | [8] -26.4% | [9] 3.36% | [10] -16.2% | [11] 6.94% | [14] 9.78% | [16] -81.7% | [17] -38.3% | [18] -74.1%
inactive: [1] 21.3% | [2] 10.7% | [4] 11.9% | [6] 14.9% | [12] 12.5% | [13] 26% | [15] 17.6% | [19] 12%

CC(C)c1ccc(C(=O)Nc2sc3c(c2C(N)=O)CCC(=O)C3)cc1
active: [2] 1.14% | [3] -23.8% | [4] -54.4% | [5] -7.12% | [7] -3.53% | [8] -68.8% | [9] -11.8% | [10] -55.6% | [11] -15.7% | [12] -88.2% | [14] -3.68% | [15] -44.7% | [16] -62.8% | [17] -35.7% | [18] 4.43% | [19] 7.57%
inactive: [1] 31.2% | [6] 17.8% | [13] 13%
